This note sets out measurements from publication PMC4552634, “A New Set of Chemical Starting Points with Plasmodium falciparum Transmission-Blocking Potential for Antimalarial Drug Discovery” (PLoS ONE, 2015).

The campaign covered roughly 13,000 compounds. About 3,200 (25%) showed an effect of 50% or more. This is one part of the list.

The subject of the experiment is P. falciparum stage V gametocytes. Also on record: BacTiter-Glo ATP luminescence viability of purified stage V gametocytes in 384-well plates, per cent inhibition versus DMSO. As to conditions: 48 h, 5 µM; inhibitor.
On to `Cc1cccc2[nH]c(-c3cccc(-c4cccc(NC(=O)c5cn(C)c(=O)n5C)c4)c3)nc12` [TCMDC-137137], for which the “% Inhibition” value is given as -10.73%. Regarding `CCCCCn1c(Sc2ccc(C#N)c([N+](=O)[O-])c2)nnc1-c1cccs1` [TCMDC-135585], the “% Inhibition” value is listed as 31.33%. Consider `CC(C)C(=O)Nc1c(F)cc(F)cc1CCc1ccc(O)cc1` [TCMDC-137532], for which the “% Inhibition” value is listed as 15.35%. To `Cc1cc(N[C@@H](Cc2ccccc2)C(=O)NCCCOC(C)C)nc(NCCc2ccc(F)cc2)n1` [TCMDC-134866] belongs 73.24%; to `OC[C@H]1CCCN1CC#Cc1cc2c(Nc3ccc(OCc4cccc(F)c4)c(Cl)c3)ncnc2s1` [TCMDC-138787], -22.43%; to `O=C1C2C3SC(c4c3ccc3ccccc43)C2C(=O)N1c1ccccc1` (stereo not shown) [TCMDC-123946], -5.395%.

As to `c1ccc2c(c1)CN(CC1CC1)CC1(CCN(Cc3c[nH]c4cnccc34)CC1)O2` [TCMDC-133375], the “% Inhibition” value turned out to be -19.67%.

`Cc1nn(-c2cccc(Cl)c2)c2c1C(C(=O)c1ccc3c(c1)OCO3)CC(=O)N2` (stereo not shown) [TCMDC-124734]: the “% Inhibition” value is given as 53.61%. For `CCc1c(CCNC/C=C/C=C/CNCCc2ccc(OC)c(OC)c2CC)ccc(OC)c1OC` [TCMDC-132061], the “% Inhibition” value amounted to 102.8%. In the case of `Cc1[nH]c(C)c(-c2ccc(Oc3ccc(Cl)cc3)cc2)c(=O)c1Cl` [TCMDC-137418], the “% Inhibition” value is given as 32.25%. On to `CCc1c(C)nc(-n2nc(C)cc2NC(=O)c2ccc(OC)cc2OC)[nH]c1=O` [TCMDC-124937], for which the “% Inhibition” value worked out at 1.355%. In the case of `Cn1c(=N)n(CC(=O)OCc2ccc(OCc3ccccc3)cc2)c2ccccc21` [TCMDC-138698], the “% Inhibition” value is on record as 4.888%. Take `Cc1ccc(/C=C/C(=O)NC2CCC(N3CCC(c4ccccc4C)CC3)CC2)cc1C` (stereo not shown) [TCMDC-133526]: the “% Inhibition” value came out at -66.55%.

For the molecule `CCNc1cc(C(=O)N[C@@H](Cc2ccccc2)[C@H](O)CNC2C3CC4CC(C3)CC2C4)cc(N2CCCCS2(=O)=O)c1` (stereo partly drawn) [TCMDC-135424], the “% Inhibition” value is listed as 38.6%. Consider `COc1ccc(CNCc2ccc(-c3ccc(-c4nc5cccc(C)c5[nH]4)s3)cc2)cc1.O=C(O)C(F)(F)F` [TCMDC-132727], for which the “% Inhibition” value was 15.75%. For `CNCCNCc1ccc(-c2ccc(-c3nc4c(C)cccc4[nH]3)s2)cc1` [TCMDC-132828], the “% Inhibition” value was determined as 96.61%. Consider `COc1ccc(Br)cc1/C=C/C(=O)Nc1ccc(C2CCCN(C)C2)cc1` (stereo not shown) [TCMDC-133712], for which the “% Inhibition” value is recorded as 9.818%. To `Cc1cnc(-c2ccc(NC(=O)c3coc4ccc(N5CC(C)N(C)C(C)C5)cc34)cc2)o1` (stereo not shown) [TCMDC-141361] belongs 27.19%. Turning to `CNCCNCc1cccc(-c2ccc(-c3nc4ccccc4[nH]3)s2)c1` [TCMDC-132823], the “% Inhibition” value is 28.05%. In the case of `CCCC[C@H](NC(=O)O[C@H](COc1ccc(OCc2ccccc2)cc1)C(C)(C)C)C(=O)C(=O)Nc1ccn[nH]1` [TCMDC-138665], the “% Inhibition” value is 67.01%. For `Nc1c2c(nc3ccc(NC(=O)c4ccccc4)cc13)CCCC2` [TCMDC-139043], the “% Inhibition” value is given as 28.63%. In the case of `O=c1cc(-c2cccc(C(F)(F)F)c2)nc(Nc2ccc(Cl)c(Cl)c2)[nH]1` [TCMDC-132206], the “% Inhibition” value worked out at 43.99%.

In the case of `COc1ccc2[nH]cc(C3CCN(CCCCCNC(=O)c4ccc(-c5ccccc5)cc4)CC3)c2c1` [TCMDC-139053], the “% Inhibition” value is 30.55%. For the molecule `COc1cc(NC(=O)Nc2cc(C)nc3ccccc23)cc(OC)c1` [TCMDC-139821], the “% Inhibition” value was found to be 78.53%. Under `O=C(/C=C/c1ccc(Cl)c(Cl)c1)NCCCCCN1CCC(NC(=O)c2ccc(F)c(F)c2)CC1` [TCMDC-135838] stands -28.53%; under `O=C(Nc1ccc(Cl)cc1)c1ccc(CN2CCCN(Cc3ccsc3)CC2)cc1` [TCMDC-136415], 6.883%. With `FC(F)(F)c1ccc2c(NCCNc3ccnc4cc(C(F)(F)F)ccc34)ccnc2c1` [TCMDC-137881], the “% Inhibition” value is -4.365%. For `Clc1ccc2c(NCc3ccccc3)ccnc2c1` [TCMDC-125506], the “% Inhibition” value is -30.27%. Take `Nc1nccc2ccc(-c3cccnc3)cc12` [TCMDC-136599]: the “% Inhibition” value is 30.25%. For the molecule `Cc1c(S(=O)(=O)Nc2ccc3ccn(CCN(C)C)c3c2)sc2ccc(Cl)cc12` [TCMDC-139126], the “% Inhibition” value amounted to -31.84%. To `CO/C(=C\C=C\c1cc2cc(Cl)c(Cl)cc2[nH]1)C(=O)NC1CC2CCC(C1)N2C` (stereo not shown) [TCMDC-139038] belongs 73.28%. Under `O=C(Nc1cccc(C(F)(F)F)c1)c1cccc(S(=O)(=O)NC2CCN(CC3CCCCC3)C2)c1` (stereo not shown) [TCMDC-132487] stands 9.75%; under `COc1ccc(CNC2CCN(C)CC2)cc1-c1ccc(S(=O)(=O)NC2CCC2)cc1` [TCMDC-132245], 84.43%. With `Cc1ccc(-c2nnc(Nc3ccc(C(=O)N4CCCCC4)cc3)c3ccccc23)cc1S(=O)(=O)NCC1CCCO1` (stereo not shown) [TCMDC-125618], the “% Inhibition” value was found to be 37.21%. Under `COc1c(OC)c(OC)c2ccccc2c1CNCCCCCCNCc1c(OC)c(OC)c(OC)c2ccccc12` [TCMDC-137827] stands 106%.

Regarding `CC1CCCN(Cc2c(O)ccc3c(=O)c(-c4nc5ccccc5s4)c(N)oc23)C1` (stereo not drawn) [TCMDC-124468], the “% Inhibition” value is recorded as -5.264%. Under `COc1ccc(Nc2nccc(N3CCC(NC(=O)c4cccc(C#N)c4)C3)n2)cc1` (stereo not shown) [TCMDC-133609] stands -14.42%; under `Cc1cc(NC(=O)c2coc3cc(F)c(N4CC(C)N(C)C(C)C4)cc23)cnc1-c1ccc(C#N)cc1` (stereo not drawn) [TCMDC-141403], -2.152%. Regarding `O=C(NC1CC1)c1cnc(N2CCC(c3ccccc3)CC2)c(Cl)c1` [TCMDC-134605], the “% Inhibition” value is 18.88%. Take `COc1cc(C)c(NC(=O)c2cccc3c(=O)c(C)c(-c4ccccc4)oc23)cc1OC` [TCMDC-125261]: the “% Inhibition” value is listed as -26.52%. Turning to `CCCc1c(C(=O)NC2CCC(CN3CCC(c4c[nH]c5ccccc45)CC3)CC2)cnn1-c1ccccc1` (stereo not shown) [TCMDC-139954], the “% Inhibition” value turned out to be 89.66%. In the case of `Cc1[nH]c(C)c(-c2ccc(OCc3cc(F)cc(F)c3)nc2)c(=O)c1Cl` [TCMDC-135676], the “% Inhibition” value stood at 67.03%. Turning to `Fc1cc(Cl)ccc1Nc1ccnc(Nc2ccc3cn[nH]c3c2)n1` [TCMDC-138575], the “% Inhibition” value is 13.66%. Regarding `O=C(NCCCCN1CCC(c2ccc([N+](=O)[O-])cc2)CC1)c1ccc(NC(=O)c2ccc(Cl)cc2)cc1` [TCMDC-138350], the “% Inhibition” value is listed as 25.02%. `CCc1cn2c3c(cc(C(=O)N[C@@H](Cc4ccccc4)[C@H](O)CN[C@@H](C)CC)cc13)N(C)S(=O)(=O)CC2` [TCMDC-135801]: the “% Inhibition” value was 46.03%. In the case of `Oc1cccc(Nc2ccnc3cc(-c4ccncc4)ccc23)c1` [TCMDC-138292], the “% Inhibition” value was 8.476%. `CC(=NNC(=S)NCCc1ccccc1)c1ccccn1` [TCMDC-124270]: the “% Inhibition” value is reported as 79.29%. For the molecule `CCCCc1ccc(-c2nc(NC(=O)Nc3nc(-c4ccccc4)[nH]c3C(=O)OCC)c(C(=O)OCC)[nH]2)cc1` [TCMDC-138897], the “% Inhibition” value is listed as -17.92%. As for `CS(=O)(=O)c1ccc(CCNCc2ccc(-c3cccc(-c4nc5ccccc5[nH]4)c3)cc2)cc1.O=C(O)C(F)(F)F` [TCMDC-132558], the “% Inhibition” value came to 87.75%.

With `O=C(Nc1cccc(Cl)c1Cl)N1CCc2cc3nccc(N4CCN5CCC[C@H]5C4)c3cc21` [TCMDC-140054], the “% Inhibition” value was -5.668%.

`CCc1cccc(-c2cc(=N)n(C)c3nc(N)[nH]c(=O)c23)c1` [TCMDC-137737]: the “% Inhibition” value worked out at -30.45%. Under `CC(=O)Oc1cc(C(=O)Nc2ccc(Cl)cc2)cc2ccccc12` [TCMDC-123708] stands 7.424%; under `CC(C)NC(=O)c1cccc(-c2cccc(OCCN3CCSCC3c3ccccc3)c2)c1` (stereo not shown) [TCMDC-134384], 34.28%; under `CCC(=O)Nc1ccc(Nc2nc(C)cc(N3CCCC3)n2)cc1` [TCMDC-124971], -15.13%. Turning to `CC(C)(C)c1ccc(OC(=O)c2ccc(NC(=O)N[C@@H](Cc3ccc(O)cc3)C(=O)NC3CCN(Cc4ccc(O)cc4)C3)cc2)cc1` (stereo partly shown) [TCMDC-135359], the “% Inhibition” value came out at 23.01%. In the case of `CCOc1ccc(/C=C/C(=O)Nc2cccc3c2CCN(C)C3)cc1` [TCMDC-139243], the “% Inhibition” value was 3.869%. To `COc1ccc2nccc(N(C)CC3(O)CCN(CCc4ccc5c(c4)OCCO5)CC3)c2n1` [TCMDC-141473] belongs 35.78%; to `CC(C)CCn1c(Sc2ccc([N+](=O)[O-])cc2C(F)(F)F)nnc1-c1ccccc1Cl` [TCMDC-135484], 10.18%. Under `CN(C)Cc1cccc(-c2ccc3ccnc(N)c3c2)c1` [TCMDC-136795] stands 100.3%; under `CC(=O)c1ccc(NC(=O)C2c3ccccc3C(=O)N(CC(C)C)C2c2cccs2)cc1` (stereo not shown) [TCMDC-124757], 58.39%. Under `O=[N+]([O-])c1cccc(C=NNc2nc(Nc3ccccc3)nc(Nc3ccccc3)n2)c1` [TCMDC-125797] stands 40.05%; under `COc1ccc2nccc(N3CCC(NCCNCc4ccc5c(n4)NC(=O)CO5)C3)c2n1` (stereo not shown) [TCMDC-134548], 51.99%; under `COc1ccc2nc(C)cc(NN=Cc3cccc(Cl)c3)c2c1` [TCMDC-142077], 106.6%. Turning to `O=C(c1cc2ccccc2o1)N1CCc2cc3nccc(N4CCN5CCC[C@H]5C4)c3cc21` [TCMDC-140037], the “% Inhibition” value was -9.524%. To `Clc1ccc(-c2cc(-c3csc(Nc4ccncc4)n3)on2)cc1` [TCMDC-135160] belongs -12.1%; to `CN1CCCN(Cc2ccc(-c3ccc(NC(=O)c4ccc(Cl)cc4)cc3)cc2)CC1` [TCMDC-132585], -0.9433%.

With `CC(C)CNCc1cccc(-c2ccc(CN(C(=O)NC3CCCCC3)C3CCN(Cc4ccccc4)CC3)cc2)c1` [TCMDC-140634], the “% Inhibition” value worked out at 102.1%. On to `Cc1ccc(C(C(=O)Nc2ccc(N3CCNCC3)c(Cl)c2)c2ccccc2)cc1` (stereo not drawn) [TCMDC-134292], for which the “% Inhibition” value stood at 32.74%. On to `Cn1cc(C(=O)Nc2cccc(-c3cccc(-c4nc5ccccc5[nH]4)c3)c2)n(C)c1=O` [TCMDC-137135], for which the “% Inhibition” value is recorded as -5.62%. For the molecule `CC(C)(C)c1ccc(S(=O)(=O)Nc2ccccc2Cn2nc(N3CCNCC3)ccc2=O)cc1` [TCMDC-132579], the “% Inhibition” value is given as 45.07%.
